The source of these data is PubChem BioAssay AID376 (PDSP, 2006).

The structures appear in SMILES notation. Where “and” joins values, the source holds several entries; their conditions need not be identical. Identical values can stand only once. Hit rate of the full screen: of about 2,000 compounds, about 250 (12%) were called active. The full list was thinned out, with actives kept by preference. A number with no mark means an inactive call. Cut-off read from the data, not from the text of the source: active = hERG blockade below about -20% or above about 20%; inactive = in between.

The target in this experiment is Voltage-gated inwardly rectifying potassium channel KCNH2 (Homo sapiens) (UniProt Q12809). The experiment in a line: KCNH2 potassium channel function modulators, cell-based (AID 376).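 Note: 0% = buffer alone and 100% = reference blocker.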 Particulars: hERG-expressing cells, channel activity single-concentration screen; concentration not given here. In general terms: hERG is a cardiac potassium channel; its block is linked to QT prolongation.
Chain of Voltage-gated inwardly rectifying potassium channel KCNH2 (Homo sapiens) (Q12809 whole entry, looked up): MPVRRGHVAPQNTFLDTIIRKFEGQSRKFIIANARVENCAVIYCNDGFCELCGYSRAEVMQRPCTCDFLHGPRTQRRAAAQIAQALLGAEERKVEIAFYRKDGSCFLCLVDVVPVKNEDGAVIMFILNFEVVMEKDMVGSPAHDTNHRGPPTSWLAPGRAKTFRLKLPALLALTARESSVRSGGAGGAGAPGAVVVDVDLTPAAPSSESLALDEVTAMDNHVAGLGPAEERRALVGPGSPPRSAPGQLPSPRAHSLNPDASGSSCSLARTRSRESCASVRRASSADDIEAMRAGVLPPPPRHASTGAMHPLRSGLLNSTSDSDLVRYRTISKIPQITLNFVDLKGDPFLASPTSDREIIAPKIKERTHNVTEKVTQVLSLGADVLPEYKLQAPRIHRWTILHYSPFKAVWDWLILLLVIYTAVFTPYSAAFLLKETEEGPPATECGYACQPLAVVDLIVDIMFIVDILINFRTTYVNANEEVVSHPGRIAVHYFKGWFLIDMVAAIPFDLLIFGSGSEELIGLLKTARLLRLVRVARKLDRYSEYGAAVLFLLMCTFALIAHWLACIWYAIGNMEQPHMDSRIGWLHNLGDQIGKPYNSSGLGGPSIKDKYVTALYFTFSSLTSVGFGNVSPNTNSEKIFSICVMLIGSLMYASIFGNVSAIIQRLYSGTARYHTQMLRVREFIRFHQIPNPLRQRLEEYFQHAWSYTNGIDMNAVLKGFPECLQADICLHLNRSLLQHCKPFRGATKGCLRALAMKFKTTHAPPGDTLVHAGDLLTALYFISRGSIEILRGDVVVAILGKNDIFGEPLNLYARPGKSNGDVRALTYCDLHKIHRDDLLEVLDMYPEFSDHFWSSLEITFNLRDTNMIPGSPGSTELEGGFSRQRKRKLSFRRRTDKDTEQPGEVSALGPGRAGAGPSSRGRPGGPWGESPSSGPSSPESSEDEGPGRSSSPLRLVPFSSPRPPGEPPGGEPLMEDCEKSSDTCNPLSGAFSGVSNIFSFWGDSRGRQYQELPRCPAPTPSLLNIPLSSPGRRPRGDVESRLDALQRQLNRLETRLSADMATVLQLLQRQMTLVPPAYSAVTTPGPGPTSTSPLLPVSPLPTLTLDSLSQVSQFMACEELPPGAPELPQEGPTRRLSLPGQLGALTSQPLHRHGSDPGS
Regarding `CC(SCc1ccccc1)C(=O)O` (centres undefined), the hERG blockade is 3.31%.
As for `CC(C)=CCc1c2c(c3occ(-c4ccc(O)c(O)c4)c(=O)c3c1O)C=CC(C)(C)O2`, the figure is 6.29%; as for `O=S(=O)(CC(O)C(Cl)(Cl)Cl)NNc1ccccc1` (centres undefined), -8.3%.
`CCCCn1cnc2c(SC)ncnc21`: the hERG blockade is -28.3% (active).
As for `O=C1C2=C(Nc3cc([N+](=O)[O-])ccc3N2)OC1c1c[nH]c2ccc(COc3ccccc3)cc12` (centres undefined), the figure is 4.4%; as for `Cc1cn(C2CC(N=[N+]=[N-])C(CO)O2)c(=O)[nH]c1=O` (centres undefined), 9.12%; as for `Cc1cc(N2CCN(C)CC2)n2nc(-c3ccc(Cl)cc3)nc2n1`, 90% (active).
Turning to `CC1CCC2C(C)C3C(CC4C5CC=C6CC(O)CCC6(C)C5CC(O)C43C)N2C1` (centres undefined), the hERG blockade is -3.2%.
For `Cc1sc2ccccc2[n+]1CCC(=O)O`, the hERG blockade was -12.2%.
As for `Nc1nc(N)[n+]([O-])c(N)c1NCO`, the figure is -6.48%.
As for `CC1CC2C3CCC4=CC(=O)C=CC4(C)C3(F)C(O)CC2(C)C1(O)C(=O)COP(=O)(O)O` (centres undefined), the figure is -1.33%.
As for `[O-][N+](CCO)(CCO)c1ncnc2nc[nH]c12`, the figure is 13%; as for `NC(Cc1cccc([N+](=O)[O-])c1)C(=O)O` (centres undefined), 7.25%.
For the compound `COc1cc2c(cc1OC)C(CCN)=NCC2`, the hERG blockade was 26.9% (active).
For `N=c1nc(N)nc(N)n1-c1ccc(S(N)(=O)=O)cc1` the value was -2.11%.
As for `Nc1nc(Sc2ccc([N+](=O)[O-])c3nonc23)c2[nH]cnc2n1`, the figure is 23.5% (active); as for `N=C(c1ccc2ccccc2c1)c1ccccc1Cc1ccccc1`, 9.45%; as for `NS(=O)(=O)c1ccc(N=Nc2nc3[nH]cnc(=S)c3[nH]2)cc1`, -16.4%.
Take `CSC(CC(=O)O)C(=O)O` (centres undefined): the hERG blockade was -18%.
For `Cn1c(=O)c2c(nc(NN=Cc3ccccc3C(=O)O)n2C)n(C)c1=O` the value was -7%.
For `Oc1ccc(CNCc2ccccc2)c2cccnc12`, the hERG blockade is 7.55%.
Regarding `O=C(O)c1nc(-c2ccccc2)[nH]c1C(=O)O`, the hERG blockade was 4.21%.
With `C[N+](C)(C)CCN[N+]1(C)CCCc2ccccc21` (centres undefined), the hERG blockade was 13.2%.
In the case of `CC(NC(=O)C1(N)CCCC1)C(=O)O` (centres undefined), the hERG blockade was -5.06%.
For `COc1ccc(NC(=S)Nc2ccccc2)cc1` the value was 3.26%; for `O=C(O)C1C2CC3C(OC(=O)C31)C2Br` (centres undefined), 2.45%.
Regarding `CC(C)Cn1cnc2c(SCc3ccc(Cl)cc3Cl)nc(N)nc21`, the hERG blockade is 20.1% (active).
For `CN1C2CCC1CC(OC(c1ccccc1)c1ccccc1)C2` (centres undefined) the value was 44.2% (active); for `CC(=N[O-])C(C)=N[O-].CC(=N[O-])C(C)=N[O-].CC(=N[O-])C(C)=N[O-].CC(=N[O-])C(C)=N[O-].[CH3-].[CH3-].[Co].[Co]`, 11.4%.
As for `Nc1ccc(S(=O)(=O)NCc2nccs2)cc1`, the figure is 17.3%; as for `c1cnc2c(c1)ccc1cccnc12`, 56.6% (active); as for `Cn1c(=O)c2[nH]c(CCNC(=O)c3ccccc3)nc2n(C)c1=O`, -14%.
As to `O=C(O)C1CCN(Cc2oc(CO)cc(=O)c2O)C1` (centres undefined), the hERG blockade is 3.01%.
For `CCOC(=O)c1cnc(N(C)C)nc1SC(=N)N` the value was 12.8%.
For `COc1cccc2c1C(CO)N1C(C#N)C3CC(C(=O)O)C(C1C2)N3C` (centres undefined) the value was -24.5% (active).
Take `COc1cccc2c1C(=O)c1c(O)c3c(c(O)c1C2=O)CC(O)(C(=O)CO)CC3OC1CC(N)C(O)C(C)O1.[W]` (centres undefined): the hERG blockade is 0.939%.
In the case of `O=c1[nH]c(SCc2cccc([N+](=O)[O-])c2)nc2nc[nH]c12`, the hERG blockade was 7.87%.
In the case of `[Cu+2].[NH-]C(CC(=O)O)C(=O)O.[NH-]C(CC(=O)O)C(=O)O` (centres undefined), the hERG blockade is 16.8%.
For `CC(=N[O-])C(C)=N[O-].CC(=N[O-])C(C)=N[O-].C[CH-]C(C)O.[Co].c1ccncc1` the value was -3.56%; for `NCc1nnn(Cc2ccccc2)c1N`, 0.879%.
For the compound `N=C(N)SCCc1ccccn1`, the hERG blockade is -2.29% and 1.24%.
For `CCOC(=O)C1=C(C)NC(=O)NC1c1coc2cc(C)cc(C)c2c1=O` (centres undefined) the value was -8.18%.
Consider `COC1C=COC2(C)Oc3c(C)c(O)c4c(O)c(cc(O)c4c3C2=O)NC(=O)C(C)=CC=CC(C)C(O)C(C)C(O)C(C)C(OC(C)=O)C1C` (centres undefined), for which the hERG blockade is 8.1%.
As for `CN1CCCCC1CCN1CCCCC1` (centres undefined), the hERG blockade was 1.07%.
For `OC(COc1ccccc1)CN1CCCCC1` (centres undefined) the value was -2.64%.
For `CC(C)(C)C1CCC2(CC1)CCN(CCCN1CCOCC1)CC2` the value was 36.7% (active); for `O=C(O)c1c(-c2nccc3ccccc23)[nH]c(-c2ccccc2)c1S(=O)(=O)O`, -1.08%; for `Cn1c(=O)c2[nH]c(CCCCc3nc4c([nH]3)c(=O)n(C)c(=S)n4C)nc2n(C)c1=S`, -1.88%.
For `Nc1nc(Cc2ccccc2)nc(Cc2ccccc2)c1-c1ccccc1` the value was 29% (active); for `CC(=NNc1ccc2ccccc2n1)c1ccccc1O`, 8.91%; for `Cc1ccc(S(=O)(=O)NC(CN)C(=O)O)cc1` (centres undefined), 4.41%.
`c1cncc(CSc2ncnc3nc[nH]c23)c1`: the hERG blockade is -11.9%.
As for `O=C(O)C=CC(=O)Nc1ccccn1`, the figure is 5.5%.
For `c1ccc(CCc2cccnc2)nc1` the value was 5.71%; for `CC1CC(C)(C)CC(OCCN2CCCCC2)(c2ccccc2)C1` (centres undefined), 21.3% (active); for `CCOc1ccccc1Nc1ccc(N)cc1S(=O)(=O)O`, 0.163%.
As for `CS(=O)(=O)N(CC(=O)O)Cc1ccccc1`, the figure is 12.2%; as for `CN(C)CCC=C1c2ccccc2Sc2ccc(Cl)cc21`, 66.2% (active); as for `CC12CC(=O)C3C(CCC4=CC(=O)CCC43C)C1CC=C2CC(=O)O` (centres undefined), -16.4%.
For `CC12CCC3c4ccc(O)cc4CCC3C1CCC2OP(=O)(O)O` (centres undefined), the hERG blockade was -3.7%.
With `CCOc1ccc2c(ccc(C=Cc3cc(C)c4cccnc4c3O)[n+]2C)c1`, the hERG blockade is 37% (active).
As for `O=C(O)c1c2c(c(O)c3c1CN(C1CCCCC1)CO3)OCN(C1CCCCC1)C2`, the figure is -1.92%; as for `C[N+](C)(C)C(Cc1c[nH]c(=S)[nH]1)C(=O)O` (centres undefined), -14%.
As for `OCCSCc1ccccc1`, the figure is -16.1%; as for `O=C(O)c1ccccc1C1c2ccccc2Oc2ccccc21`, 12.2%.
As for `NNC(=O)CCc1ccc2ccc3ccccc3c2c1`, the figure is -44.7% (active).
`COc1c(O)ccc2c1CN1CCc3cc4c(cc3C1C2)OCO4` (centres undefined): the hERG blockade was 22.7% (active).
As for `Nc1nc(-c2ccc3ccccc3c2)cc(-c2cc(-c3ccc4ccccc4c3)nc(N)n2)n1`, the figure is 2.73%; as for `CC(CCC(=O)O)C1CCC2(C)C3C(=O)CC4C(C)(C)C(O)CCC4(C)C3C(=O)CC12C` (centres undefined), 2.84%.
In the case of `NS(=O)(=O)c1cc(C(=O)O)c(Cl)c([N+](=O)[O-])c1Cl`, the hERG blockade is -6.38%.
As for `Clc1cc2c(c(CSC3=NCN(CC4CC4)CN3)c1)OCOC2`, the figure is 8.37%; as for `Cc1ccc(S(=O)(=O)Oc2cc(N)c3c(n2)CCC3)cc1`, -21.4% (active); as for `Nc1nc(SCCc2ccccc2)c2[nH]cnc2n1`, -0.569%.
For `O=C(O)C(Br)C(Br)c1ccccc1[N+](=O)[O-]` (centres undefined) the value was -1.11%; for `O=C(O)c1ccc(Nc2ccnc3cc(Cl)ccc23)cc1O`, -3.15%; for `CSc1nc(C)cc(Nc2ccc(O)c(CN3CCCCC3)c2)n1`, 14.8%.
For `O=C(O)c1ccc(C(=O)O)c2c(C(=O)O)ccc(C(=O)O)c12` the value was -5.21%.
`CC(N)C(C)Cc1ccccc1` (centres undefined): the hERG blockade is 8.67%.
As for `O=c1c[n+](CCCC[n+]2cc(=O)o[nH]2)[nH]o1`, the figure is -2.64%.
As for `NNC(=O)CCSc1ccccc1`, the figure is 3.37%.
Regarding `CCCC1c2c(ccc3ccccc23)Oc2ccc3ccccc3c21`, the hERG blockade was 16.8%.
For `Nc1nc(SCc2ccccc2Cl)cc(C(=O)O)n1` the value was -7.45%; for `CC(CCC(=O)O)C(=O)O` (centres undefined), 2.86%; for `COc1ccc(N(CC(=O)O)N=O)cc1`, 1.49%.
For `Cc1cc(Cc2c(C)c(C)c(Cc3cc(C)cc(C(C)(C)C)c3O)c(C)c2C)c(O)c(C(C)(C)C)c1` the value was 1.65%.
For `C(=Nc1ccc2c(c1)Cc1ccccc1-2)c1ccccn1` the value was -16.5%.
As for `NCCNC(=S)S`, the hERG blockade is 5.6%.
For the compound `CN(C)CC1CCC2=C(C1=O)C(c1ccc(Cl)c(Cl)c1)C1=C(CCC(CN(C)C)C1=O)O2` (centres undefined), the hERG blockade was 24.7% (active).
Take `CCC1=C(CC2NCCc3ccccc32)CC2c3cc(OC)c(OC)cc3CCN2C1` (centres undefined): the hERG blockade is 47.5% (active).
As for `CC(C)Cn1cnc2c(Sc3c([N+](=O)[O-])ncn3C)nc(N)nc21`, the figure is 4.65%; as for `C[N+](C)(C)CC(=O)NN=Cc1c(O)ccc2ccccc12`, -4.06%.
As for `O=C(O)CCCCn1ccc(=O)[nH]c1=O`, the figure is -28% (active); as for `NC(Cc1ccccc1)(C(=O)O)C(=O)O`, -3.15%.
As for `O=S(=O)(c1cnccc1N1CCN(CCO)CC1)N1CCCC1`, the figure is -8.49%; as for `Cc1c(S(=O)(=O)O)ccc(N=Nc2c(O)c(C(=O)O)cc3ccccc23)c1Cl`, 2.42%; as for `O=C(O)C=CC=Cc1ccc2c(c1)OCO2`, -8.5%.
Turning to `CC(CCC(=O)O)(c1ccc(O)cc1)c1ccc(O)cc1`, the hERG blockade is 4.36%.
For `CN1CCN(CCCN2c3ccccc3Sc3ccc(C(F)(F)F)cc32)CC1` the value was 29.9% (active).
For `ON(CCc1ccncc1)Cc1ccccc1` the value was -10.6%.
